Laboratory results taken from PubChem BioAssay (NCI).
This is part of a sample that, as a whole, favours compounds with a hit. Of some 83,000 tested, about 20% had one in any assay.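 96-well plates, one dose, 48 hours. Percent growth reported; active if below 10.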 Calls of active or inactive are those of the source.

Tests used:
Experiment in all cases: NCI-60 one-dose screen, 48 h (100 = growth as untreated, 0 = no growth, -100 = all killed)
Conditions in all cases: 10 µM unless noted
[1] = tested on: NCI-H23 lung
[2] = tested on: NCI-H226 lung
[3] = tested on: NCI-H322M lung
[4] = tested on: HOP-62 NSCLC
[5] = tested on: NCI-H460 lung
[6] = tested on: HOP-92 NSCLC
[7] = tested on: NCI-H522 lung
[8] = tested on: A549/ATCC NSCLC
[9] = tested on: 786-0 renal
[10] = tested on: COLO 205 colon

Measured: growth

BrC(Br)(Br)c1cnc2ccccc2n1
active: [5] 8.61% | [6] 7.52% | [7] -61.3% | [10] -86.4%
inactive: [1] 64.2% | [2] 21.3% | [3] 74.9% | [4] 60% | [8] 34.6% | [9] 67.7%

O=c1[nH]c2c(s1)CCCC2CN1CCCCC1 (stereo not given)
inactive: [1] 96.5% | [2] 95.1% | [3] 112% | [4] 83.7% | [5] 106% | [6] 104% | [7] 89.5% | [8] 80.4% | [9] 96.2% | [10] 98.4%

COc1ccc(C(=O)c2cc3c(N)c(C(=O)Nc4cccc(OC)c4)sc3nc2C)cc1
active: [5] 7.07% | [7] -16% | [10] -3.22%
inactive: [1] 33.8% | [2] 68% | [3] 58.7% | [4] 41.5% | [6] 85.3% | [8] 25.3% | [9] 50.7%

COc1c(Cl)cc(Cl)c2ccc(C=C3C(=O)N(C)C(=O)N(C)C3=O)nc12
inactive: [1] 104% | [2] 100% | [3] 106% | [4] 37.3% | [5] 96.8% | [6] 119% | [7] 92.2% | [8] 111% | [9] 53.7% | [10] 110%

Cc1ccc(C(c2c(O)c3cc(Br)ccc3[nH]c2=O)c2c(O)c3cc(Br)ccc3[nH]c2=O)cc1
inactive: [1] 86.7% | [2] 74% | [3] 96.7% | [4] 77% | [5] 89.5% | [6] 74.1% | [7] 77.8% | [8] 89.5% | [9] 92.6% | [10] 111%

O=C(Nc1ccc2cc3ccc(NC(=O)NC4CCCCC4)cc3nc2c1)NC1CCCCC1
inactive: [1] 87.5% | [2] 97.7% | [3] 104% | [4] 89.2% | [5] 103% | [6] 99.8% | [7] 103% | [8] 101% | [9] 60.1% | [10] 100%

O=C1Nc2c(ccc(Cl)c2Cl)/C1=C/c1ccc(F)cc1
inactive: [1] 87.2% | [2] 84.8% | [3] 93.9% | [4] 89.3% | [5] 97.8% | [6] 42.1% | [7] 76.4% | [8] 41.1% | [9] 76.7% | [10] 97.7%

C=Cc1cc[n+](CCCCCCCCCCCC)cc1
inactive: [1] 102% | [2] 103% | [3] 114% | [4] 111% | [5] 98.3% | [6] 134% | [7] 110% | [8] 103% | [9] 106% | [10] 118%

CC1(c2ccccc2)NC(=O)N(CC(=O)Nc2cccc(I)c2)C1=O (stereo not given)
inactive: [1] 95.3% | [2] 72.2% | [3] 83.8% | [4] 76.7% | [5] 93.3% | [6] 60.1% | [7] 67.5% | [8] 87.6% | [9] 95.3% | [10] 106%

COc1ccc(C(=O)c2cc3c(N)c(C(=O)Nc4ccc(Br)cc4)sc3nc2C)cc1
inactive: [1] 82.7% | [2] 38.5% | [3] 78.9% | [4] 21.2% | [5] 50% | [6] 66.1% | [7] 39.6% | [8] 79.5% | [9] 58.2% | [10] 85.9%

O=C(N/N=C/c1ccncc1)c1ccccc1Nc1cccc(C(F)(F)F)c1
inactive: [1] 95.5% | [2] 66.3% | [3] 88.5% | [4] 97.6% | [5] 103% | [6] 47.3% | [7] 82% | [8] 55.6% | [9] 86.7% | [10] 107%

COc1ccc(-c2c(-c3ccccc3)noc2N)cc1OC
inactive: [1] 105% | [2] 113% | [3] 96.1% | [4] 124% | [5] 116% | [6] 90.8% | [7] 86.1% | [8] 93.8% | [9] 96.4% | [10] 118%

S=c1[nH]cccc1-c1nnc2n1Nc1nc3ccccc3cc1CS2
inactive: [1] 90.7% | [2] 91.1% | [3] 101% | [4] 90.1% | [5] 99.6% | [6] 99.5% | [7] 89% | [8] 110% | [9] 100% | [10] 111%

CNC(=O)NCC1OC(n2cnc3c(NC(=O)Nc4ccccc4)ncnc32)C(O[Si](C)(C)C(C)(C)C)C1O[Si](C)(C)C(C)(C)C (stereo not given)
inactive: [1] 36.3% | [2] 49% | [3] 87.3% | [4] 61.7% | [7] 46.2% | [8] 23% | [9] 16.5%
active: [5] -6.74% | [6] -2.68% | [10] -100%

COc1ccc2c(/C=C3/C(=O)NC(=S)NC3C)cc(=O)oc2c1 (stereo not given)
inactive: [1] 98.9% | [2] 96.7% | [3] 93.1% | [4] 92.8% | [5] 105% | [6] 93% | [7] 82.3% | [8] 88.9% | [9] 95.8% | [10] 101%

COc1cc(OC)c(/C=C/C(=O)c2ccc(Nc3ncnc4ccccc34)cc2)c(OC)c1
active: [2] -17.3% | [4] -54.5% | [5] -23.1% | [6] -16.4% | [7] -51.4% | [9] -13.2% | [10] 6.02%
inactive: [1] 17% | [3] 11.5% | [8] 12.2%

O=C1/C(=C\c2cn(Cc3ccccc3)c3ccc(Br)cc23)c2ccccc2N1c1c(Cl)cccc1Cl
inactive: [1] 96.9% | [2] 91.6% | [3] 96.8% | [4] 98.5% | [5] 107% | [6] 57.1% | [7] 80.7% | [8] 90.5% | [9] 99.2% | [10] 108%

O=C(NCCN1CCOCC1)OCc1nc2nc(Cl)nc(N3CCOCC3)c2[nH]1
inactive: [1] 26.3% | [2] 62.6% | [3] 42.4% | [4] 32.5% | [6] 54.3% | [8] 68.2% | [9] 58.1% | [10] 110%
active: [5] 9.27% | [7] -29.8%

CC(=O)Nc1ccc(S(=O)(=O)NC2CCCCC2)cc1
inactive: [1] 99.9% | [2] 86.6% | [3] 96.5% | [4] 96.3% | [5] 102% | [6] 89.3% | [7] 92% | [8] 93.3% | [9] 99.8% | [10] 103%

O=C(Nc1ccc(F)cc1)c1c(NC(=O)C(F)(F)F)sc2c1CCCCC2
active: [1] -5.63% | [2] -6.78% | [4] -23.5% | [5] 2.16% | [6] -28.5% | [7] 2.42% | [8] 5.88% | [9] -10.4% | [10] -18.6%
inactive: [3] 11%

COc1ccccc1-c1c(-c2ccc(Cl)cc2)c2cc3c(cc2[nH]c1=O)OCCO3
inactive: [1] 72.8% | [2] 84% | [3] 89% | [4] 89.8% | [5] 66.3% | [6] 80.7% | [7] 62.4% | [8] 63.6% | [9] 85.4% | [10] 92.6%

COc1ccc(-c2nc(SCC(C)C)nc(N/N=C(/C)c3ccc(OC)c(OC)c3)c2C#N)cc1
inactive: [1] 89.7% | [2] 94.1% | [3] 79.7% | [4] 86.9% | [5] 65.9% | [6] 38.4% | [7] 80.8% | [8] 99.8% | [9] 96.9% | [10] 110%

c1ccc2c(-c3c4ccsc4cc4[nH]c5ccccc5c34)c[nH]c2c1
inactive: [1] 51.6% | [2] 67.9% | [3] 69.6% | [4] 39.7% | [5] 11.6% | [6] 63.1% | [7] 22.7% | [8] 39.2% | [9] 27.9% | [10] 58.4%

Cc1ccc(Nc2cc(=S)nc(N)[nH]2)cc1C
inactive: [1] 90.8% | [2] 97.1% | [3] 98.1% | [4] 89.3% | [5] 103% | [6] 75.7% | [7] 91.1% | [8] 99.9% | [9] 98.9% | [10] 112%

CC(O)/C=C/C=C/C(O)CC/C=C/C(=O)NCC(C)(C)O (stereo not given)
inactive: [1] 95.3% | [2] 108% | [3] 106% | [4] 110% | [5] 101% | [6] 96.1% | [7] 79.4% | [8] 96.1% | [9] 109% | [10] 118%
